# Data: PubChem BioAssay (NCATS)
# Results filed as inconclusive are left out. Where a call stands in place of a potency, no number is given. Active and inactive are the calls of the source. Calls come from the whole dose curve; as a rule, active = well fitted inhibition curve with a large enough effect; inconclusive = small, poorly fitted or top-dose-only effect; inactive = flat fitted curve, though single readings scatter.
# Target: Phospholipid hydroperoxide glutathione peroxidase GPX4 (Homo sapiens) (UniProt P36969)
# Sequence (P36969 whole entry, looked up): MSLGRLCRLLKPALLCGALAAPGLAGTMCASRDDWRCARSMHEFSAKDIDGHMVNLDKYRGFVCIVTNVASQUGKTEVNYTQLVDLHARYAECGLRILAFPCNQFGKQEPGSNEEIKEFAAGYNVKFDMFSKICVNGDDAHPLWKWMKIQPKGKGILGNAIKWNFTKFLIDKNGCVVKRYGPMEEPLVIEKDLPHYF
# Assay: Primary qHTS Assay for Inhibitors of Recombinant Selenoprotein Glutathione Peroxidase 4 (GPX4) (AID 1845192); note: nearly all actives have a fitted effect of over 65% in size
# Details: recombinant GPX4, GR-coupled NADPH fluorescence, 15 min; series mostly up to 27.8 µM
# Method in brief: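 Steps: GPX4 plus compound, 30 min RT; add GR/GSH/NADPH master mix; start with cumene hydroperoxide; read 340/450 nm fluorescence at 0 and 15 min. Finals were 200 nM GPX4, 1 mM GSH, 0.5 mM CHP, 0.5 mM NADPH, 100 nM GR.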
row,Compound,Potency
1,CC(=O)O[C@@H]1CC2C(C)(C)C(=O)C=C[C@]2(C)C2CC[C@]3(C)C(=CC(=O)[C@@H]3c3ccoc3)[C@@]21C (some centres undefined),inactive
2,CC(=O)OC1CC(C(C)(C)O)OC2CCC3(C)OC4=C(C(=O)C=C5C(C)C(OC(C)=O)C6(C)C(C)OC546)C(O)C3C12C (centres undefined),inactive
3,Cc1ncc(NC(=O)c2ccc(CN3CCN(C)CC3)c(C(F)(F)F)c2)cc1Nc1nccc(-c2cccnc2)n1,inactive
4,CC1C(O)C(O)C2C(C(=O)OCCc3ccc(O)cc3)=COC(O[C@@H]3O[C@H](CO)[C@@H](O)[C@H](O)[C@H]3O)C12 (some centres undefined),inactive
5,CC1OC(O[C@@H]2[C@H](O)[C@@H](OC3OC(CO)C(O)C(O)C3O)[C@H](OC(=O)[C@]34CCC(C)(C)C[C@H]3C3=CCC5[C@@]6(C)CC[C@H](O[C@@H]7O[C@H](C(=O)O)[C@@H](O)[C@H](O[C@@H]8OC[C@@H](O)[C@H](O)[C@H]8O)[C@H]7O[C@@H]7O[C@H](CO)[C@H](O)[C@H](O)[C@H]7O)[C@@](C)(C=O)C6CC[C@@]5(C)[C@]3(C)C[C@H]4O)O[C@@H]2C)C(O)C(O)C1OC1OCC(O)C(O)C1O (some centres undefined),inactive
6,Cc1cc(CNC(=O)c2cc(C(=O)NCc3ccc(F)c(C)c3)ncn2)ccc1F,inactive
7,C=CC(C)(CCC=C(C)C)O[C@@H]1O[C@H](CO)[C@@H](O)[C@H](O)[C@H]1O (some centres undefined),inactive
8,COC(=O)C(CC1(O)c2ccccc2N2C(=O)C(CC(C)C)NC21)n1cnc2ccccc2c1=O (centres undefined),inactive
9,CC(=O)OCC1OC(O[C@H]2CC[C@@]3(C)C(CC[C@]4(C)C3CC=C3[C@@H]5CC(C)(C)CC[C@]5(C(=O)O)CC[C@]34C)[C@]2(C)CO)C(O)C(O)C1OC1OC(C)C(O)C(OC2OCC(O)C(O)C2O)C1O (some centres undefined),inactive
10,FC(F)(F)c1nnc2c(Sc3ccccc3)nc3ccc(Cl)cc3n12,inactive
11,CC(C)(OC1OC(CO)C(O)C(O)C1O)C1CCC(O)(CO)C2CC(=O)C(C)(O)C2C1 (centres undefined),inactive
12,C[C@@H]1O[C@@H](O[C@H]2[C@H](O[C@H]3[C@H](O[C@H]4CC[C@@]5(C)C(CC[C@]6(C)C5CC=C5[C@@H]7CC(C)(C)C[C@@H](O)[C@]7(C)CC[C@]56C)C4(C)C)O[C@H](C(=O)O)[C@@H](O)[C@@H]3O)O[C@H](C(=O)O)[C@H](O)[C@@H]2O)[C@H](O)[C@H](O)[C@H]1O (some centres undefined),inactive
13,CC1(C)CC=C(C#Cc2ccccc2)c2cc(/C=C/c3ccc(C(=O)O)cc3)ccc21,inactive
14,CC1CCC2(C(=O)OC3OC(CO)C(O)C(O)C3O)CCC3(C)C(=CCC4C5(C)CCC(O)C(C)(CO)C5CCC43C)C2C1(C)O (centres undefined),inactive
15,OC[C@H]1O[C@@H](O[C@H]2[C@H](O)[C@@H](CO)O[C@@H](OCc3ccccc3)[C@@H]2O[C@@H]2OC[C@](O)(CO)[C@H]2O)[C@H](O)[C@@H](O)[C@@H]1O,inactive
16,CC1(O)CC(O)C2C(C(=O)O)=COC(OC3OC(CO)C(O)C(O)C3OC(=O)/C=C/c3ccc(O)cc3)C21 (centres undefined),inactive
17,COc1cc2nc(=NC(=O)c3cccnc3)n3c(c2cc1OC)NCC3,inactive
18,OCC1OC(Oc2cc(O)cc(/C=C/c3ccc(OC4OC(CO)C(O)C(O)C4O)cc3O)c2)C(O)C(O)C1O (centres undefined),inactive
19,CC(=O)O[C@H]1C[C@@H](O)C(C)(C)C2C[C@@H](OC(C)=O)[C@@]3(C)C4=CCC(C(CO)CC(O)C5OC5(C)C)[C@]4(C)CCC3[C@]21C (some centres undefined),inactive
20,CC1OC(O[C@H]2CC[C@@]3(C)C(CC[C@]4(C)C3CC=C3C5CC(C)(C)CC[C@]5(C(=O)OC5OC(CO)C(OC6OCC(OC7OCC(O)C(O)C7O)C(O)C6O)C(O)C5O)CC[C@]34C)C2(C)C)C(O)C(O)C1OC1OC(CO)C(O)C(OC2OC(CO)C(O)C(O)C2O)C1O (some centres undefined),inactive

row,Compound,Potency
1,O=C1C(Cl)=C(N2CCOCC2)C(=O)N1c1ccc(Cl)c(Cl)c1,inactive
2,COC(=O)C1=COC(O[C@@H]2O[C@H](COC(=O)/C=C/c3ccc(O)cc3)[C@@H](O)[C@H](O)[C@H]2O)C2C(CO)=CCC12 (some centres undefined),inactive
3,C[C@@H]1O[C@@H](O[C@H]2[C@H](OC(=O)[C@]34CCC(C)(C)C[C@H]3C3=CCC5[C@@]6(C)CC[C@H](O[C@@H]7O[C@H](CO[C@@H]8OC[C@H](O)[C@H](O)[C@H]8O[C@@H]8OC[C@@H](O)[C@H](O)[C@H]8O)[C@@H](O)[C@H](O)[C@H]7O)C(C)(C)C6CC[C@@]5(C)[C@]3(C)C[C@H]4O)O[C@H](CO)[C@@H](O)[C@@H]2O)[C@H](O[C@@H]2O[C@H](CO)[C@@H](O)[C@H](O)[C@H]2O)[C@H](O)[C@H]1O[C@@H]1OC[C@@H](O)[C@H](O[C@@H]2OC[C@@H](O)[C@H](O)[C@H]2O)[C@H]1O (some centres undefined),inactive
4,O=C(Nc1ccn(Cc2c(F)cccc2C(F)(F)F)n1)c1c(F)cccc1F,inactive
5,COC(=O)C1=C[C@@H](O)[C@@H](O)[C@H](O[C@@H]2O[C@H](CO)[C@@H](O)[C@H](O)[C@H]2OC(=O)/C=C/c2ccccc2)C1,inactive
6,C=C1CCC2C(C)(C(=O)OC)CCCC2(C)C1CCC1=CCOC1=O (centres undefined),inactive
7,CC(=C\C(C)O)/C=C(\C)C(=O)CC1CC(CC(N)=O)CC(=O)O1 (centres undefined),inactive
8,C=C(C)[C@@]1(O)C[C@@]2(C)C(=CC1=O)CC[C@@H](O)[C@@H]2C,inactive
9,O=C(OC1C=C(CO)C2C(OC3OC(CO)C(O)C(O)C3O)OC=CC12O)c1ccc(O)cc1 (centres undefined),inactive
10,COc1cccc(OC)c1-c1ccc(C[C@H](NC(=O)c2c(Cl)cccc2Cl)C(=O)O)cc1,inactive
11,C=CC1(C)CC=C2C(CCC3C(C)(C(=O)O)CCCC23C)C1 (centres undefined),inactive
12,CC(O)C1CCC2C3CCC4CC(OC5OC(C(=O)O)C(O)C(O)C5O)CCC4(C)C3CCC12C (centres undefined),inactive
13,CC1(C)CC[C@]2(C(=O)O[C@@H]3O[C@H](CO)[C@@H](O)[C@H](O)[C@H]3O)CC[C@]3(C)C(=CCC4[C@@]5(C)C[C@H](O)[C@H](O[C@@H]6OC[C@@H](O)[C@H](O)[C@H]6O)[C@@](C)(CO)C5CC[C@]43C)C2C1 (some centres undefined),inactive
14,CCC(C)C(=O)O[C@H]1[C@@H](O[C@H]2O[C@H](CO)[C@@H](O)[C@H](O)[C@H]2O)O[C@H](CO)[C@@H](O)[C@@H]1O (some centres undefined),inactive
15,C/C=C(\C)C(=O)O[C@H]1C=CC(=O)O[C@H]1/C=C/[C@H](O)[C@@H](C)O,inactive
16,COc1cc(CCCO)ccc1O[C@@H]1O[C@H](CO)[C@@H](O)[C@H](O)[C@H]1O,inactive
17,CCC(C)/C=C(C)/C=C/C1=CC2=C(Cl)C(=O)C(C)(OC(C)=O)C(=O)C2=CN1C(CC(=O)O)C(=O)O (centres undefined),inactive
18,CN(C)C(=O)C(O)C(Cc1ccccc1)NC(=O)c1cc2cc(Cl)ccc2[nH]1 (centres undefined),inactive
19,CC1(C)C(=O)N2c3ccccc3C(O)(CC(C(=O)O)n3cnc4ccccc4c3=O)C2N1O (centres undefined),inactive
